{"source": "the supplement of paper PMC11624193", "about": "“Coupling cellular drug-target engagement to downstream pharmacology with CeTEAM” (Nature Communications, 2024)", "note": "Where “and” joins values, the source holds several entries; their conditions need not be identical. Equal entries are not always repeated. Structures can show the parent of a compound that is named as a salt.", "data": [{"target": "PARP1 L713F-nLuc biosensor (HCT116) (UniProt P09874)", "sequence (P09874 whole entry L713F, looked up)": "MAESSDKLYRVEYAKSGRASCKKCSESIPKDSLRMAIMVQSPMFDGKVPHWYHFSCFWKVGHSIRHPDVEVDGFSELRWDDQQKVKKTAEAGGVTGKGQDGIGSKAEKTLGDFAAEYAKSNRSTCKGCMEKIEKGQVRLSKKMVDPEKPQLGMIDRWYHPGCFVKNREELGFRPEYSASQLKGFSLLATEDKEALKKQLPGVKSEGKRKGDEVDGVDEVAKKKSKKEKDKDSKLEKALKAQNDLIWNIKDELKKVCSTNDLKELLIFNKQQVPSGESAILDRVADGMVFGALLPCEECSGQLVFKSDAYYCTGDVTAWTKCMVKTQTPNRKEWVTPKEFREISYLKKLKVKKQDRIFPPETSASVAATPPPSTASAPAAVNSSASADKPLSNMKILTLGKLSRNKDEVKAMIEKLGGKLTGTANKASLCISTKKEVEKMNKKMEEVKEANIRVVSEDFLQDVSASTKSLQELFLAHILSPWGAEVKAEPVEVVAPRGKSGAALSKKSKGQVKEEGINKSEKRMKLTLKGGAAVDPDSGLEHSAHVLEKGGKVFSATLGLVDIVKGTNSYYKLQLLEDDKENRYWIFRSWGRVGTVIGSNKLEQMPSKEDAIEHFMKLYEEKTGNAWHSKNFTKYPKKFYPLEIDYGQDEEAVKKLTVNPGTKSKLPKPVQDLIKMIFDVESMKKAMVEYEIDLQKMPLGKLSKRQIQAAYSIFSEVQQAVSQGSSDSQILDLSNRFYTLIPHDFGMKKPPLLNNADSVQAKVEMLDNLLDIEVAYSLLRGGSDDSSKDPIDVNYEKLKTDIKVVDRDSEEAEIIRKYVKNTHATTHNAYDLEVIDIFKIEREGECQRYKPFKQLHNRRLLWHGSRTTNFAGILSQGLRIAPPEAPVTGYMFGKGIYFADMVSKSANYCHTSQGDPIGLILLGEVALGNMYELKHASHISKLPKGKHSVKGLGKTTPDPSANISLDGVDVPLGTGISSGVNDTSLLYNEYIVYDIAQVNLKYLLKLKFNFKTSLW", "assay": "PARP1 L713F-nLuc/akaLuc ratio relative to DMSO control (biosensor stabilization) (fold change); higher = more PARP1 biosensor stabilization (target engagement / stabilizer), active = hit call of the paper", "conditions": "stock concentration (mM; final µM = stock mM x 1): 10; 24 h;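 active = log2 fold change beyond 2 SD from the library mean after excluding viability outliers; inactive = within 2 SD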", "values": [{"smiles": "CCOC(=O)c1ccnc(CNCC(=O)N(CC)CCN(C)C)c1", "PARP1 L713F-nLuc/akaLuc ratio": "2.92 (active)"}, {"smiles": "C[C@H](Nc1ncnc2nc[nH]c12)c1cc2cccc(Cl)c2c(=O)n1-c1ccccc1", "note": "[Duvelisib (IPI-145, INK1197)]", "PARP1 L713F-nLuc/akaLuc ratio": "0.838 (inactive)"}, {"smiles": "CC[C@H](C)C(=O)O[C@H]1C[C@H](O)C=C2C=C[C@H](C)[C@H](CC[C@@H](O)C[C@@H](O)CC(=O)O)[C@H]21", "note": "[Pravastatin sodium]", "PARP1 L713F-nLuc/akaLuc ratio": "0.829 (inactive)"}, {"smiles": "CC(C)(C)NC(=O)[C@H]1CC[C@H]2[C@@H]3CC[C@H]4NC(=O)C=C[C@]4(C)[C@H]3CC[C@]12C", "note": "[Finasteride]", "PARP1 L713F-nLuc/akaLuc ratio": "1.22 (inactive)"}, {"smiles": "C=CC(=O)N1CCC[C@@H](n2nc(-c3ccc(Oc4ccccc4)cc3)c3c(N)ncnc32)C1", "PARP1 L713F-nLuc/akaLuc ratio": "0.773 (inactive)"}, {"smiles": "Cc1cc(C)c(CNC(=O)c2cc(-c3ccc(CN4CCOCC4)cc3)cc3c2cnn3C2CCCC2)c(=O)[nH]1", "PARP1 L713F-nLuc/akaLuc ratio": "1.16 (inactive)"}, {"smiles": "O=C(O)c1ccccc1Nc1cccc(C(F)(F)F)c1", "note": "[Flufenamic acid]", "PARP1 L713F-nLuc/akaLuc ratio": "1.23 (inactive)"}, {"smiles": "COC(=O)c1ccc2c(c1)nc(NC(=O)c1ccccc1)n2CCCc1ccccc1", "PARP1 L713F-nLuc/akaLuc ratio": "0.949 (inactive)"}, {"smiles": "CN1CC[C@@H](NC(=O)Nc2ccc(C#N)cc2)C[C@@H]1c1nc2ccccc2[nH]1", "PARP1 L713F-nLuc/akaLuc ratio": "0.89 (inactive)"}, {"smiles": "COc1ccc2c(Oc3ccc4c(C(=O)Nc5ccccc5N)cccc4c3)ccnc2c1", "note": "[Chiauranib]", "PARP1 L713F-nLuc/akaLuc ratio": "0.819 (inactive)"}, {"smiles": "C[C@@H](NC(=O)c1ncnc(N)c1Cl)c1ncc(C(=O)Nc2cc(C(F)(F)F)c(Cl)cn2)s1", "PARP1 L713F-nLuc/akaLuc ratio": "0.886 (inactive)"}, {"smiles": "CCOc1cccc2c1N[C@@H](c1ccc(C(=O)O)cc1)[C@H]1CC=C[C@@H]21", "note": "[LIN28 inhibitor LI71]", "PARP1 L713F-nLuc/akaLuc ratio": "0.616 (inactive)"}, {"smiles": "CCN(c1cc(C#CCN2CCOCC2)cc(C(=O)NCc2c(C)cc(C)[nH]c2=O)c1C)[C@H]1CC[C@H](N(C)CCOC)CC1", "PARP1 L713F-nLuc/akaLuc ratio": "1.57 (inactive) and 1.94 (inactive)"}, {"smiles": "CCNC(=O)NCCSC[C@H]1O[C@@H](n2cnc3c(N)ncnc32)[C@H](O)[C@@H]1O", "PARP1 L713F-nLuc/akaLuc ratio": "0.751 (inactive)"}, {"smiles": "O=c1[nH]cc(F)c(=O)[nH]1", "note": "[Fluorouracil (5-Fluoracil, 5-FU)]", "PARP1 L713F-nLuc/akaLuc ratio": "0.702 (inactive)"}, {"smiles": "O=C(O)CNC(=O)C1=C(O)CCN(Cc2ccc(Oc3ccc(Cl)cc3)nc2)C1=O", "PARP1 L713F-nLuc/akaLuc ratio": "1.22 (inactive)"}, {"smiles": "NC(=O)NO", "note": "[Hydroxyurea]", "PARP1 L713F-nLuc/akaLuc ratio": "0.953 (inactive)"}, {"smiles": "CCc1cccc(CC)c1NC(=O)N1Cc2[nH]nc(NC(=O)c3ccc(N4CCN(C)CC4)cc3)c2C1", "PARP1 L713F-nLuc/akaLuc ratio": "0.92 (inactive)"}, {"smiles": "COc1ccc(NC(=O)c2ccc(NC3=C(C)C(=O)CC3)c(Cl)c2)cc1", "PARP1 L713F-nLuc/akaLuc ratio": "0.879 (inactive)"}, {"smiles": "CN1CCN(c2nc(C3=C(c4c[nH]c5ccccc45)C(=O)NC3=O)c3ccccc3n2)CC1", "note": "[Sotrastaurin]", "PARP1 L713F-nLuc/akaLuc ratio": "1.31 (inactive)"}, {"smiles": "CCN(C(=O)c1ccccc1OC)c1cc2c(cc1N1CCNC[C@H]1C)n(C)c(=O)n2C", "PARP1 L713F-nLuc/akaLuc ratio": "0.597 (inactive)"}, {"smiles": "Cn1cc(Nc2nccc(N3C[C@H]4CC[C@@H](C3)N4C(=O)[C@@H]3CC3(F)F)n2)cn1", "note": "[Brepocitinib (P-Tosylate)]", "PARP1 L713F-nLuc/akaLuc ratio": "0.619 (inactive)"}, {"smiles": "O=c1c(O)c(-c2ccc(O)c(O)c2)oc2cc(O)c(O)c(O)c12", "note": "[Quercetagetin]", "PARP1 L713F-nLuc/akaLuc ratio": "0.792 (inactive)"}, {"smiles": "COCCNCc1ccc(-c2cc3nccc(Oc4ccc(NC(=O)C5(C(=O)Nc6ccc(F)cc6)CC5)cc4F)c3s2)nc1", "note": "[Sitravatinib (MGCD516)]", "PARP1 L713F-nLuc/akaLuc ratio": "1.48 (inactive)"}, {"smiles": "Cc1cc(N2C[C@@H](C)N[C@@H](C)C2)ncc1-c1ccc(-c2nc3c(ccn3C)c(=O)[nH]2)cc1", "PARP1 L713F-nLuc/akaLuc ratio": "1.15 (inactive)"}, {"smiles": "N#Cc1ccc(C(=O)N(Cc2cccs2)C2CC2)cc1", "PARP1 L713F-nLuc/akaLuc ratio": "1.18 (inactive)"}, {"smiles": "O=C(Nc1ccccc1-c1cn2c(CN3CC[C@@H](O)C3)csc2n1)c1ccc2ccccc2c1", "PARP1 L713F-nLuc/akaLuc ratio": "0.641 (inactive)"}, {"smiles": "Cc1cccc(-c2nn3c(c2-c2ccnc4ccc(C(N)=O)cc24)CCC3)n1", "PARP1 L713F-nLuc/akaLuc ratio": "0.664 (inactive)"}, {"smiles": "CNC(=O)c1cc(COc2nnc(Nc3ccc(Cl)cc3)c3ccoc23)ccn1", "note": "[Telatinib]", "PARP1 L713F-nLuc/akaLuc ratio": "1.17 (inactive)"}, {"smiles": "N=C(N)c1ccc(-c2ccc(-c3ccc(C(=N)N)cc3)o2)cc1", "note": "[Furamidine (dihydrochloride)]", "PARP1 L713F-nLuc/akaLuc ratio": "0.717 (inactive)"}, {"smiles": "CCN(c1cc(-c2ccc(CN3CCOCC3)cc2)cc(C(=O)NCc2c(C)cc(C)[nH]c2=O)c1C)C1CCOCC1", "note": "[Tazemetostat (hydrobromide)]", "PARP1 L713F-nLuc/akaLuc ratio": "0.726 (inactive)"}, {"smiles": "Nc1nc(Nc2ccc(S(N)(=O)=O)cc2)nn1C(=O)c1c(F)cccc1F", "PARP1 L713F-nLuc/akaLuc ratio": "0.483 (inactive)"}, {"smiles": "CNCc1ccc(-c2[nH]c3cc(F)cc4c3c2CCNC4=O)cc1", "note": "[Rucaparib]", "PARP1 L713F-nLuc/akaLuc ratio": "5.36 (active)"}, {"smiles": "CC(=O)Nc1ccccc1-c1cccc2c1[nH]c1ccccc12", "PARP1 L713F-nLuc/akaLuc ratio": "0.622 (inactive)"}, {"smiles": "COc1c(CN)cc(CN)cc1OCCCN1Cc2ccccc2C1", "note": "[MS31 (trihydrochloride)]", "PARP1 L713F-nLuc/akaLuc ratio": "0.851 (inactive)"}, {"smiles": "CS(=O)(=O)c1ccc(C(=O)Nc2ccc(Cl)c(-c3ccccn3)c2)c(Cl)c1", "note": "[Vismodegib (GDC-0449)]", "PARP1 L713F-nLuc/akaLuc ratio": "1.11 (inactive)"}, {"smiles": "CN1CCCN(C(=O)c2cccc(-c3ccc(/C=C4/C(=O)Nc5ccc(Cl)cc54)o3)c2)CC1", "PARP1 L713F-nLuc/akaLuc ratio": "0.758 (inactive)"}, {"smiles": "O=C(Nc1ccc(C(F)(F)F)cc1)Nc1ccc(S(=O)(=O)N2CCC[C@H]2C(=O)Nc2ccccc2)cc1", "PARP1 L713F-nLuc/akaLuc ratio": "0.728 (inactive)"}, {"smiles": "CC[C@H](C)n1cc(C)c2c(C(=O)NCc3c(C)cc(C)[nH]c3=O)cc(-c3ccc(N4CCNCC4)nc3)cc21", "PARP1 L713F-nLuc/akaLuc ratio": "1.03 (inactive)"}]}]}
